Reference: PubChem BioAssay
For some assays here: Potency and affinity values are given separately. Activity calls are given as the source filed them.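 The calls were made as follows, unless noted: active = calcium signal ratio cut to more than 3 SD under the fully stimulated control mean yet still positive, in both repeats and the primary screen; inactive = the rest.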

Assays:
[1] = tested on: TRPC4 beta (transient receptor potential cation channel C4), mouse; experiment: activators of mouse TRPC4 channel, confirmation, cell-based, Fluo4 calcium, HEK293 TRPC4beta/mu-opioid, duplicates, 10 µM (AID 2426;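 active = fluorescence ratio normalized to control raised more than 50% in primary screen plus both repeat runs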); conditions: Fluo4 calcium fluorescence, at 10 µM; hits give high values
[2] = tested on: transient receptor potential cation channel C4 beta (TRPC4), mouse; experiment: activators of mouse TRPC4 channel, confirmation, cell-based, second round, Fluo4, HEK293 TRPC4beta/mu-opioid, 1 µM (AID 2461;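 active = primary screen active and over 50% activation in each of two duplicate runs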); conditions: Fluo4 calcium fluorescence, at 1 µM; hits give high values
[3] = tested on: TRPC4 (transient receptor potential cation channel C4 beta), mouse; experiment: positive allosteric modulators of mouse TRPC4, confirmation, cell-based, second round, Fluo-4, HEK293 TRPC4beta/mu-opioid, 1 µM (AID 2554;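 active = primary screen hit whose fluorescence ratio, in both repeats, exceeds the weak agonist control mean by 3 SD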); conditions: DAMGO EC20, Fluo-4 calcium flux, at 1 µM; hits give high values
[4] = tested on: TRPC4 beta (transient receptor potential cation channel C4), mouse; experiment: positive allosteric modulators of mouse TRPC4, confirmation, cell-based, Fluo-4, HEK293 TRPC4beta/mu-opioid (AID 2555;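 active = primary screen hit whose calcium fluorescence ratio, in both repeats, exceeds the weak agonist control mean by 3 SD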); conditions: DAMGO EC20, Fluo-4 calcium flux, at 10 µM; hits give high values
[5] = molecular target: Short transient receptor potential channel 4 (Mus musculus) (UniProt Q9QUQ5); experiment: inhibitors of mouse TRPC4 channel, confirmation, cell-based, Fluo4, HEK293 TRPC4beta/mu-opioid (AID 2636;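 active = calcium signal cut by more than 3 SD below the full-agonist control yet still positive, in both repeats and the earlier primary screen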); conditions: DAMGO, Fluo4 calcium flux, at 10 µM; hits give high values
[6] = molecular target: Short transient receptor potential channel 4 (Mus musculus) (UniProt Q9QUQ5); experiment: inhibitors of mouse TRPC4 channel, confirmation, cell-based, second round, Fluo4, HEK293 TRPC4beta/mu-opioid, 1 µM (AID 2637); conditions: Fluo4 calcium flux, DAMGO, at 1 µM; hits give high values;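 as to inhibition: percent of integrated ratio relative to wells lacking test compound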
[7] = molecular target: Short transient receptor potential channel 4 (Mus musculus) (UniProt Q9QUQ5); experiment: mouse TRPC4 channel activators, dose response, cell-based, HEK293 TRPC4/mu-opioid, Fluo-4 calcium (AID 434937;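 active = primary screen activator hit with a dose response curve and TRPC4 channel activation at any tested dose; inactive = no activation, no dose response, or not a primary hit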)
[8] = molecular target: Short transient receptor potential channel 4 (Mus musculus) (UniProt Q9QUQ5); experiment: TRPC4 positive allosteric modulators, dose response, cell-based, HEK293 TRPC4/mu-opioid, Fluo-4 calcium, EC20 DAMGO (AID 434941;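 active = earlier screen potentiator hit that boosts the TRPC4 ion channel at some dose, with a dose response; inactive = no potentiation, no dose response, or not a prior hit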;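 also: calcium entry triggered by an EC20 dose of DAMGO at the co-expressed mu-opioid receptor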)
[9] = molecular target: Short transient receptor potential channel 6 (Mus musculus) (UniProt Q61143); experiment: inhibition of mouse TRPC6 channel, confirmation, selectivity assay for TRPC4 inhibitor project, cell-based, HEK293, membrane potential dye, duplicate (AID 434948;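 active = active in primary screen and both duplicates, each dropping signal beyond three positive-control SD with fluorescence still positive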); conditions: HEK293 TRPC6, membrane potential dye fluorescence, at 10 µM, stimulated with maximal-effect acetylcholine; hits give high values
[10] = molecular target: Short transient receptor potential channel 6 (Mus musculus) (UniProt Q61143); experiment: activation of mouse TRPC6 channel, confirmation, selectivity assay for TRPC4 activator project, cell-based, HEK293, membrane potential dye, duplicate (AID 434950;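 active = membrane potential signal rise above negative control mean plus 3 SD in both duplicates, also active in the earlier TRPC4 screen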); conditions: HEK293 TRPC6, membrane potential fluorescence, at 10 µM; hits give high values
[11] = molecular target: Short transient receptor potential channel 6 (Mus musculus) (UniProt Q61143); experiment: TRPC6 potentiation by TRPC4 potentiator hits, confirmation, selectivity assay for TRPC4 potentiator project, HEK293 cells, membrane potential dye, duplicate (AID 434952;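 active = compound raising the membrane signal above positive-control mean plus 3 SD in both repeats, and a primary screen hit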); conditions: HEK293 TRPC6, membrane potential dye fluorescence, at 10 µM, maximal acetylcholine added after compound; hits give high values
[12] = molecular target: Short transient receptor potential channel 4 (Mus musculus) (UniProt Q9QUQ5); experiment: calcium flux activators in TRPC4/5HT1a cells, counter-screen for TRPC4 activator project, cell-based, second counter screen, HEK293 TRPC4/5HT1a, Fluo-4 (AID 434977;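 active = calcium signal rise above buffer-control mean plus 5 SD in both duplicates, and also a hit in the primary screen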); conditions: Fluo-4 calcium flux, at 10 µM; hits give high values
[13] = calcium flux inhibitors in TRPC4/5HT1a cells, confirmation, counter-screen for TRPC4 inhibitor project, cell-based, second counter screen, HEK293 TRPC4/5HT1a, Fluo-4 (AID 434978;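 active = primary screen active whose calcium signal fell more than 3 SD beyond the full-serotonin control mean in both duplicate plates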); conditions: Fluo-4 calcium flux, at 10 µM, serotonin added to trigger calcium flux; hits give high values
[14] = tested on: TRPC4 (mouse), co-expressed with 5HT1a in HEK293; experiment: calcium flux potentiators in TRPC4/5HT1a cells, confirmation, counter-screen for TRPC4 potentiator project, cell-based, second counter screen, HEK293 TRPC4/5HT1a, Fluo-4 (AID 434979;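 active = signal rise over 3 SD above mean of control wells given weak agonist, in both repeats and first screen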); conditions: Fluo-4 calcium flux, at 10 µM, serotonin added at its EC20 dose; hits give high values
[15] = calcium flux activation in mu-opioid HEK293 cells, confirmation, counter-screen for TRPC4 activator project, cell-based, HEK293 mu-opioid receptor line (AID 449723;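 active = hit in primary screen, with calcium signal over 5 SD above buffer well mean in both duplicates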;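 also: counter screen cells carry the mu-opioid receptor alone and lack TRPC4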); conditions: Fluo-4 calcium fluorescence, at 10 µM; hits give high values
[16] = calcium flux enhancement in mu-opioid HEK293 cells, confirmation, counter-screen for TRPC4 allosteric potentiator project, cell-based, HEK293 mu-opioid receptor line (AID 449724;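 active = calcium signal rise more than 3 SD above the low-dose agonist control mean, in both duplicate plates and the primary screen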); conditions: Fluo-4 calcium flux, at 10 µM, compound added before EC20 DAMGO stimulus; hits give high values

Measured: inhibition

Chain of Short transient receptor potential channel 6 (Mus musculus) (Q61143 whole entry, looked up): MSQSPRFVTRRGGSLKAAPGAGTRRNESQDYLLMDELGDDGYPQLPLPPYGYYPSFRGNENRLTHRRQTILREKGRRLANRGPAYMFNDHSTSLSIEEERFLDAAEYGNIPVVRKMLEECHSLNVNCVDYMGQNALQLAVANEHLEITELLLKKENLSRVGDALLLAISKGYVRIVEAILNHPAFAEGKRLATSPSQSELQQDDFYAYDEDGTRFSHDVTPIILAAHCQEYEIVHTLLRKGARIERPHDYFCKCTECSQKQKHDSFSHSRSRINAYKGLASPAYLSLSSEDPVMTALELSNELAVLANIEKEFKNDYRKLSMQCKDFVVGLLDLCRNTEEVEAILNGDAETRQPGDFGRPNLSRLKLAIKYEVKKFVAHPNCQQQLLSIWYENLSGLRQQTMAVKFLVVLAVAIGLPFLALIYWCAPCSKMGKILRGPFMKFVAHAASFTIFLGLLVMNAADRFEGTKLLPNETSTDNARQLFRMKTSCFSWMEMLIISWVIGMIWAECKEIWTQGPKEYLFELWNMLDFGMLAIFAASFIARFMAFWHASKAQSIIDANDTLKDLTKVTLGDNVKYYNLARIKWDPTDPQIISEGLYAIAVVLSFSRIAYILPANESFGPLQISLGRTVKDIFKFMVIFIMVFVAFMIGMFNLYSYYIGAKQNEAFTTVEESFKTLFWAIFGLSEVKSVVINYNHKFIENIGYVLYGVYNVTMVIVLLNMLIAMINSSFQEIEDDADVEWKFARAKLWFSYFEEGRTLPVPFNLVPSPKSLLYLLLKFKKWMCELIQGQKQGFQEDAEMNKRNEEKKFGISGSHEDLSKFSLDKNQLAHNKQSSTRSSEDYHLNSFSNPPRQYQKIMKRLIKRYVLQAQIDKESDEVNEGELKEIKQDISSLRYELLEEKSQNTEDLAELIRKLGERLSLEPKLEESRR
Chain of Short transient receptor potential channel 4 (Mus musculus) (Q9QUQ5 whole entry, looked up): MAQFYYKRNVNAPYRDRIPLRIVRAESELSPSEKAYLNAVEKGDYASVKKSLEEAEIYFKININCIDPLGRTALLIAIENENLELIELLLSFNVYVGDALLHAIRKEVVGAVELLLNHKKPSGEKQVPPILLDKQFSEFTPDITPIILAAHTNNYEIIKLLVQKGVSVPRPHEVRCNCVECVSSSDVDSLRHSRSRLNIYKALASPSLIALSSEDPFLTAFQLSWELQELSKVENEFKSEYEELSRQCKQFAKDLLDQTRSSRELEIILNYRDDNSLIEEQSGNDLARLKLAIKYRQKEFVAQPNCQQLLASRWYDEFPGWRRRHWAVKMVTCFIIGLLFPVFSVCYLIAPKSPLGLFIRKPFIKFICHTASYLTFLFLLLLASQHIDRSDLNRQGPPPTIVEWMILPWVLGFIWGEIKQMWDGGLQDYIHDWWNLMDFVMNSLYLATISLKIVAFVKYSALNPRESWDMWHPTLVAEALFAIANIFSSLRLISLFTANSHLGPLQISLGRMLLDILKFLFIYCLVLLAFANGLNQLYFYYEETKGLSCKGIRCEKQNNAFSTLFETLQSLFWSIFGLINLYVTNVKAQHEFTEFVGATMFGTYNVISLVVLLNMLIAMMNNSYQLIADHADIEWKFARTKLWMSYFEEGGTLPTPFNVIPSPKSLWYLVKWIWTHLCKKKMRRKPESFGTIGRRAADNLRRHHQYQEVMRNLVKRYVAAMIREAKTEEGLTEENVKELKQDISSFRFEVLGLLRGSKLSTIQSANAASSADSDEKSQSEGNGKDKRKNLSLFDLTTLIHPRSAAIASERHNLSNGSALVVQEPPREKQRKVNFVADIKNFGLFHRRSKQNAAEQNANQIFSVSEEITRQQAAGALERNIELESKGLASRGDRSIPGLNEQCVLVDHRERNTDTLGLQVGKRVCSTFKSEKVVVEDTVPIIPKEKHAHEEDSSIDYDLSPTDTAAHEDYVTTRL

COC(=O)CSc1nnc(-c2sc3cc(OC)ccc3c2Cl)n1C
active: [5] 95% | [6] 59%
inactive: all other assays above

Cc1ccc(N(CC(=O)NC2CCCC2)C(=O)CNC(=O)c2cccs2)cc1F
active: [5] 70%
inactive: all other assays above

C=CCc1ccccc1OCC(O)CN1CCN(c2ccccc2OC)CC1 (centres undefined)
active: [5] 68% | [13] 13.1%
inactive: all other assays above

COc1ccc2c(c1)C=C(CN1CCC(CO)(CCc3ccccc3)CC1)CO2
active: [5] 102% | [13] 35.7%
inactive: all other assays above

O=C(Cc1cccc2ccccc12)Nc1ccc(Br)cc1C(=O)O
active: [5] 89% | [13] 28.9%
inactive: all other assays above

COc1ccc(C(CNC(=O)c2oc3ccc(F)cc3c2C)N2CCCCC2)cc1 (centres undefined)
active: [5] 98%
inactive: all other assays above

Cc1cccc(C)c1-n1cccc1/C=C1\SC(=S)N(c2cccc(C(=O)O)c2)C1=O
active: [5] 89% | [13] 23.2%
inactive: all other assays above

CC(=O)N1CCN(c2ccccc2NC(=O)c2ccc3ccccc3c2)CC1
active: [5] 85% | [6] 74% | [13] 36.5%
inactive: all other assays above

CCN(CC)Cc1cc(CCNC(=O)c2ccc(Cl)cc2)ccc1O
active: [5] 97% | [6] 75% | [13] 31.2%
inactive: all other assays above

CCCn1c(NCc2ccc(C)o2)nc2ccccc21
active: [5] 70% | [13] 30%
inactive: all other assays above

CC(=O)C1=C(O)C(=O)N(Cc2ccccc2)C1c1ccc([N+](=O)[O-])cc1 (centres undefined)
active: [5] 95% | [6] 61% | [13] 34.5%
inactive: all other assays above

CC(C)c1ccc(S(=O)(=O)/N=C2\C=C(NS(=O)(=O)c3ccccc3)C(=O)c3ccccc32)cc1
active: [5] 81% | [9] 21.5% | [13] 19.2%
inactive: all other assays above

COc1cccc(C(CNC(=O)C(c2ccccc2)c2ccccc2)N(C)C)c1 (centres undefined)
active: [5] 89%
inactive: all other assays above

CC1(c2ccccc2)CC(C)(C)N(C(=O)C2CCCO2)c2ccccc21 (centres undefined)
active: [5] 90% | [13] 38.3%
inactive: all other assays above
